Source: PubChem
HP1b chromo inh: HP1-beta chromodomain-methylated histone interaction inhibition; P83916; AlphaScreen HP1-beta / biotin-H3K9me3 peptide binding; Potency, µM (titrated, usually from 114 µM), without a hit: at the highest dose activity change, negative = inhibition, usual class: inhibitors; 390,000 compounds, 0.56% hits; AID 540317; note: potency is the fitted concentration of half-maximal effect; nearly all actives have a fitted effect of over 70% in size
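Compound inhibition of the preformed complex between 50 nM HP1-beta and 50 nM biotinylated H3K9me3 peptide was read by AlphaScreen. Buffer was PBS pH 7.4 with 0.01% Tween-20. Incubations ran 30 min at room temperature, with 10 ug/mL donor/acceptor beads.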
PI5P4Ka inh: inhibitors of human PI5P4K alpha; PI5P4Kalpha enzyme, ADP-Glo luminescence, 60 min; hits give low values; max response, %; 330,000 compounds, 1.2% hits; AID 652105; active = max response of -50% or lower; inconclusive = between -30% and -50%; inactive = -30% or higher; note: value at the top dose of about 77 µM; % is set by controls: 0 for no effect and ±100 for the full control effect
Target sequence (P48426 whole entry, looked up): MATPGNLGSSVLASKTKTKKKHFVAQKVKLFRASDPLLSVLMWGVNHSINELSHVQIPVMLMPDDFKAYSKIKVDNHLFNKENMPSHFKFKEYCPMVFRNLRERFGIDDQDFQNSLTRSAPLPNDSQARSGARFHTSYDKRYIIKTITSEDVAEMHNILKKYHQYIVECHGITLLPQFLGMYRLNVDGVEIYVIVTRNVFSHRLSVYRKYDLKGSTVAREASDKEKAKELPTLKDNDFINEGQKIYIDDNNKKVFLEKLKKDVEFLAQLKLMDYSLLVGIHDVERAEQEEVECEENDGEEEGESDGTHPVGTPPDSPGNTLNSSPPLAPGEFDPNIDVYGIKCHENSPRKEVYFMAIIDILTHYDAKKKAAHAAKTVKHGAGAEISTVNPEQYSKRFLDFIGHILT
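qHTS, 1536-well: enzyme/substrate mix, compound by pin tool, 5 microM ATP final; RT 60 min; ADP-Glo reagents 1 (45 min) then 2 (30 min); luminescence.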
JMJD2A Tudor: blocks the human JMJD2A Tudor domain; O75164; AlphaScreen JMJD2A-Tudor / H3K4me3 peptide binding; Potency, µM (doses to about 114 µM), inactives show at the highest dose activity change, negative = inhibition, hits mostly inhibitors; 390,000 compounds, 4.4% hits; note: potency is the fitted concentration of half-maximal effect; % is set by controls: 0 for no effect and ±100 for the full control effect; nearly all actives have a fitted effect of over 50% in size
L3MBTL1 inh: L3MBTL1 (human) inhibition | AlphaScreen L3MBTL1–H3K9me1 peptide binding | Q9Y468 | 230,000 compounds, 0.66% hits | Potency, µM (titrated, usually from 57.1 µM), for the others: top-dose activity, negative = inhibition, usual class: inhibitors; note: potency is the fitted concentration of half-maximal effect; % is set by controls: 0 for no effect and ±100 for the full control effect; nearly all actives have a fitted effect of over 60% in size
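AlphaScreen proximity signal between nickel-chelate acceptor and streptavidin donor beads (final 10 ug/mL) reports binding of 50 nM L3MBTL1 to 75 nM biotin-H3 K9me1 peptide; complex incubated with compounds 30 min at room temperature; cefsulodin titration as control.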
BAZ2B inh: BAZ2B (human) inhibition; AlphaScreen BAZ2B-H3K14Ac peptide displacement; Potency, µM (titrated, usually from 114 µM), for inactives: at the top dose activity change, negative = inhibition, most hits filed as inhibitors; 360,000 compounds, 4.4% hits; note: potency is the fitted concentration of half-maximal effect; % is set by controls: 0 for no effect and ±100 for the full control effect; nearly all actives have a fitted effect of over 60% in size
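Protein-peptide AlphaScreen: BAZ2B 50 nM, b-H3K14Ac 50 nM, 1x PBS pH 7.4 + 0.01% Tween-20. Preincubation 30 min RT; cpd 30 min RT (top 110 uM); beads 20 min RT, light-protected.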
G9a inh: G9a (human) methyltransferase inhibition; Q96KQ7; G9a H3K9 monomethylation, AlphaScreen, 2 h; Potency, µM (series often up to 102 µM), for inactives: top-dose activity, negative = inhibition, usual class: inhibitors; 350,000 compounds, 8.8% hits; note: potency is the fitted concentration of half-maximal effect; % is set by controls: 0 for no effect and ±100 for the full control effect; nearly all actives have a fitted effect of over 75% in size
Target sequence (Q96KQ7 913-1193 limits assumed): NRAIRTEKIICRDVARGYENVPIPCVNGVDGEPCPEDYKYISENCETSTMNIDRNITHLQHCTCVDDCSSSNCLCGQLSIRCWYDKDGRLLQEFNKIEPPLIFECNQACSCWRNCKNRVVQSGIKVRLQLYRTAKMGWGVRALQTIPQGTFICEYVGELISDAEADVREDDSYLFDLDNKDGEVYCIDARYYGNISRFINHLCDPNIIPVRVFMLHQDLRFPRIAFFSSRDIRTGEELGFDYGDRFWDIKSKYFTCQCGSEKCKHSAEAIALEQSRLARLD
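Quantitative HTS format: methyltransferase activity on a biotin-tagged H3K9 peptide is measured by AlphaScreen, using a rabbit anti-monomethyl-H3K9 antibody with streptavidin donor and anti-IgG acceptor beads. Final levels are 20 nM enzyme, 500 nM peptide, 20 uM SAM; 2 h RT.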
An asterisk follows results filed as active; ? = inconclusive; . = no result given; [ ] = dose if it differs, or a comment. Only some compounds are listed: those with a hit (about 11% of all), similar ones and a draw of the others. Unless noted, calls come from the whole dose curve; as a rule, active = well fitted inhibition curve with a large enough effect; inconclusive = small, poorly fitted or top-dose-only effect; inactive = no such curve, though single readings can be large or run the other way.

SMILES	HP1b chromo inh	PI5P4Ka inh	JMJD2A Tudor	L3MBTL1 inh	BAZ2B inh	G9a inh
O=C(Nc1ccc(S(=O)(=O)N2CCOCC2)cc1)c1ccc2c(c1)S(=O)(=O)c1ccccc1C2=O	13%	1	-15%	5%	-2%	1%[12.7 µM]
O=C1NC(c2cccc(Br)c2)=N/C1=C\c1ccco1	10%	?	?	?	?	?
O=C(c1cccc(Cl)c1)N1CCN(Cc2c[nH]c3ccccc23)CC1	0%	-4	3.5µM*	6%	4%	7%
NC(C(=O)O)C1ON=C(Cl)C1O (centres undefined)	44%	-3	79µM*	.	.	.
O=C(c1ccc([N+](=O)[O-])cc1)N(c1ccccn1)c1ccccn1	20%	5	-19%	22%	-4%	-8%[12.7 µM]
N=C1/C(=C\c2ccc(-c3cc(Cl)cc(Cl)c3)o2)C(=O)N=C2SC=C(c3ccccc3)N12	12%	?	-19%	-9%	-1%	-8%
COc1ccc(C2C(C(=O)c3ccco3)=C(O)C(=O)N2CC2CCCO2)cc1 (centres undefined)	20%	-3	-22%	5%	-39%	?
CN(C)C(=O)c1ccc(-c2cncnc2NCc2cccnc2)cc1	.	.	.	.	.	8%[0.501 µM]
COc1cc(NC(=O)CN2C(=O)CN(C)C(=O)c3ccccc32)cc(OC)c1OC	22%	.	-8%	.	-3%	11%[59 µM]
Cc1ccsc1CN1CCC(C(=O)NCc2ccccc2Cl)CC1	?	2	7.9µM*	12%	-8%	10µM*
CC1=NN(C(N)=S)C(=O)C1N=Nc1cccc(C)c1 (centres undefined)	20%	-2	-25%	.	2%	31%[59 µM]
CCN(CC)c1ccc(NC(=O)c2cc3c(=O)n4cccc(C)c4nc3n2C)c(C)c1	36%	.	0%	.	6%	8%[59 µM]
CC(O)CNCCCOc1ccccc1OCc1ccccc1 (centres undefined)	-32%	6	3.2µM*	4%	50µM*	13µM*
CCCCCSc1nc2c(c(=O)[nH]c(=O)n2C)n1C(C)C	9%	1	-8%	?	8%	40µM*
O=C(CSc1cn[nH]n1)Nc1ccccc1C(F)(F)F	39%	-6	7%	.	0%	25µM*
O=C(NP(=O)(N1CCCC1)N1CCCC1)C1=C(N2CCOCC2)/C(=C/c2cccc([N+](=O)[O-])c2)CC1	-6%	4	-25%	-25%	45µM*	45µM*
Brc1ccc(-c2csc(/N=C/N3CCCC3)n2)cc1	10%	7	-31%	.	-34%	?
COc1cc(/C=C2\C(=N)N3N=C(S(C)(=O)=O)SC3=NC2=O)ccc1OS(=O)(=O)c1ccccc1	.	.	.	.	50µM*	.
CCC(C)NC(=O)N1c2ccccc2Sc2ccccc21 (centres undefined)	5%	3	?	-9%	-28%	45µM*
Cc1ccc(C)c(NC(=O)CSc2nc3ccc(N4C(=O)c5ccccc5C4=O)cc3s2)c1	42%	-8	-21%	-3%	-1%	11µM*
Cc1ccc2c(CN3CCN(Cc4ccccc4)CC3)cc(=O)oc2c1	13%	3	-29%	.	-7%	6%
COc1cc2c3c(c1)-c1c(sn(-c4cc(OC)ccc4OC)c1=S)C(C)(C)N3C(=O)C2=O	19%	14	4%	-5%	7.1µM*	?
O=C1NC(c2ccccc2Br)=N/C1=C\c1ccco1	4%	-14	?	.	-18%	45µM*
C#CCN1C(=O)S/C(=C/C=C/c2ccc(N(C)C)cc2)C1=O	20µM*	-6	25µM*	?	10µM*	8.9µM*
COc1cc(Cl)c(NC(=O)c2cc(CN3CCCC3)on2)c(OC)c1	26%	.	-24%	.	-32%	-47%[59 µM]
SMILES	HP1b chromo inh	PI5P4Ka inh	JMJD2A Tudor	L3MBTL1 inh	BAZ2B inh	G9a inh
CCOC(=O)c1cc(C#N)c(N2CCN(c3ccc(OC)cc3)CC2)[nH]c1=O	5%	?	-27%	-1%	?	5µM*
Cc1cc(C)cc(NC(=S)Nc2ccccn2)c1	15%	1	-24%	-9%	?	-19%[59 µM]
CC(=O)OCC(=O)[C@@]1(O)CC[C@@H]2[C@H]3CCC4=CC(=O)CC[C@]4(C)[C@]3(F)[C@@H](O)C[C@@]21C	.	.	.	.	.	27%[21.5 µM]
CCCCOc1ccc(CNC(=O)c2cc3n(n2)CCCN(Cc2ccc(C)cc2)C3=O)cc1	16%	.	-7%	.	-5%	0%[59 µM]
COc1ccc(NC(=O)Cn2ncc3c4ccccc4n(Cc4ccccc4)c3c2=O)cc1OC	37%	.	-2%	.	-6%	6%[59 µM]
CC(=O)N1c2ccccc2C(=O)C1N(C)c1ccc(C)cc1 (centres undefined)	34%	1	-12%	.	-1%	?
CCc1ccccc1Nc1cc(C(=O)NC2CCC(C)CC2)c2ccccc2n1 (centres undefined)	45%	.	-4%	.	.	0%[59 µM]
O=C(NNc1nc(-c2ccccc2)cs1)c1cccs1	22%	-7	-27%	-21%	?	6%[59 µM]
Cc1ccccc1/C=N/n1c(-c2cc(-c3ccccc3)n[nH]2)n[nH]c1=S	39%	-22	?	.	0%	?
CNC(=S)Nc1sc2c(c1C(=O)OC)CCC2	5%	2	89µM*	8%	4%	16µM*
COc1cccc(/C=N/Nc2ccc([N+](=O)[O-])cn2)c1O	414%	-11	?	.	40µM*	95%
CCc1nnc(NC(=O)[C@@H]2CCCN2C(=O)c2cccs2)s1	54%	.	-8%	.	.	.
CCN(Cc1nc(-c2cccc(C)c2)no1)S(=O)(=O)c1ccc(C)cc1	98%	.	53%	.	60%	59%[59 µM]
O=C(N/N=C/c1cccc(O)c1)c1cc(C2CC2)nc2ccccc12	32%	2	-10%	.	-15%	7%
CC1(C)Cc2ccccc2C(N/N=C/c2cccc(F)c2)=N1	58%	-9	?	7%	-7%[57.1 µM]	40µM*
CCc1cc(C(=O)N2CCOCC2)c(NC2=NS(=O)(=O)c3ccccc32)s1	40%	1	-4%	6%	-37%	89µM*
O=C(N/C(=C/C=C/c1ccccc1)C(=O)N1CCCCC1)c1ccc([N+](=O)[O-])cc1	1%	-1	?	.	-35%	50µM*
Cc1cc(C)nc(SCC(=O)Nc2ccc(N3CCOCC3)c(Cl)c2)n1	22%	-8	-18%	4%	-6%	?
Cc1ccc(C)c(NC(=O)c2ccc3c(c2)CCCN3S(C)(=O)=O)c1	39%	.	-23%	.	1%	11%[59 µM]
O=C(NNc1cc(Cl)cc(Cl)c1)c1sccc1Cl	36%	.	-27%	.	.	.
